Assay results taken from PubChem BioAssay (NCI).
About 79,000 compounds went through this panel and 15% of them were active in at least one assay; those are over-represented in the sample as a whole. No stated cut-off is given here; in the data, active means growth inhibition above about 70%; inactive means the rest.

Columns and labels:
[1] = NCI Yeast Anticancer Drug Screen. Data for the rad50 strain (AID 155);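 further: 0% = growth of vehicle-only cultures of the same strain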; settings: S. cerevisiae rad50 strain growth inhibition; at 50.0 µM; hits give high values
Outline: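 Growth of the mutant yeast was measured after compound exposure and referenced to vehicle-treated cultures.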

[2] = NCI Yeast Anticancer Drug Screen. Data for the mec2-1 strain (AID 157); settings: S. cerevisiae mec2-1 strain, at 50.0 µM, hits give high values
Outline: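 Readout is yeast growth inhibition, normalised to vehicle-treated controls, in the mec2-1 strain exposed to compound.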

[3] = NCI Yeast Anticancer Drug Screen. Data for the sgs1 mgt1 strain (AID 161);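 further: 0% = growth of cultures given vehicle only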; settings: S. cerevisiae sgs1 mgt1 strain, at 50.0 µM, hits give high values
Outline: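 Yeast cells carrying a defined DNA-repair defect were exposed to test compounds. Growth inhibition was measured relative to vehicle-treated controls.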

[4] = NCI Yeast Anticancer Drug Screen. Data for the cln2 rad14 strain (AID 165);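 further: 0% = growth equal to vehicle treated cultures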; settings: S. cerevisiae cln2 rad14 strain, at 50.0 µM, hits give high values
Outline: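 Relative to vehicle controls, growth inhibition of compound-treated cln2 rad14 yeast was recorded.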

[5] = NCI Yeast Anticancer Drug Screen. Data for the bub3 strain (AID 167); settings: S. cerevisiae bub3 mutant strain, at 50.0 µM, hits give high values
Outline: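 Whole-cell yeast assay. The mutant strain was incubated with compounds, and growth inhibition was determined by comparison with vehicle-treated cells.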

[6] = NCI Yeast Anticancer Drug Screen. Data for the mlh1 rad18 strain (AID 175); settings: S. cerevisiae mlh1 rad18 strain growth inhibition; at 50.0 µM; hits give high values
Outline: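 Test agents were incubated with a yeast strain of defined genotype (DNA damage repair defect). Inhibition of growth was derived by comparison with vehicle-exposed cultures.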

Measured: growth inhibition

O=C1c2cccc([N+](=O)[O-])c2C(=O)c2cccc(Cl)c21
inactive: [1] 29.2% | [2] 9.35% | [3] -4.15% | [4] -17.9% | [5] 32.5% | [6] 42.9%

CCOC(=O)c1c(C)c(=O)cnc2c(C#N)cnn12
inactive: [1] -4.55% | [2] -6.75% | [3] -6.8% | [4] -33.2% | [5] -1.4% | [6] -8.35%

CCc1ccc(S(N)(=O)=O)cc1
inactive: [1] 11.1% | [2] -4.1% | [3] -16.3% | [4] -24.6% | [5] -7% | [6] -168%

NCc1ccccc1F
inactive: [1] -10.2% | [2] -23.9% | [3] 12.3% | [4] 13.7% | [5] -6.75% | [6] 4.15%

CCCCCC1CCC(O)CC1 (stereo unspecified)
inactive: [1] 16.1% | [2] 6.55% | [3] 21.1% | [4] -61.4% | [5] 4.2% | [6] -7.55%

Cc1nc(NCc2ccco2)nc(NCc2ccco2)c1[N+](=O)[O-]
inactive: [1] -14.7% | [2] -18.6% | [3] -5.85% | [4] -22.6% | [5] 27.7% | [6] -13.1%

Cn1c(=O)c2c(nc(CCC(N)=O)n2C)n(C)c1=O
inactive: [1] -1.35% | [2] -20.9% | [3] 8.25% | [4] -14.8% | [5] 11.8% | [6] 12.7%

O=C(CO)CC(=O)C(=O)Nc1ccccc1
inactive: [1] -10.8% | [2] -22.9% | [3] 1.5% | [4] 10.6% | [5] -4.15% | [6] -9.9%

CCOC(=O)CN=c1nc(SC)sc2c(C(=O)OCC)nc(Sc3ccccc3)n12
inactive: [1] 1.25% | [2] -7.25% | [3] 1.55% | [4] 13.6% | [5] -11.4% | [6] 8.65%

Cc1cc(=O)c2ccccc2n1CCCCCCCCCCn1c(C)cc(=O)c2ccccc21
inactive: [1] -12.1% | [2] -0.25% | [3] -17% | [4] -21.9% | [5] -26.6% | [6] 26.4%

OC1(c2ccc(C3(O)C(c4ccccc4)=C(c4ccccc4)C(c4ccccc4)=C3c3ccccc3)cc2)C(c2ccccc2)=C(c2ccccc2)C(c2ccccc2)=C1c1ccccc1
inactive: [1] 5.6% | [2] -1.75% | [3] -1.7% | [4] -6.6% | [5] -2.15% | [6] 9.85%

CCC(C)CCOC(=O)c1ccc(N=Cc2ccc(C=Nc3ccc(C(=O)OCCC(C)CC)cc3)cc2)cc1 (stereo unspecified)
inactive: [1] -20.5% | [2] 2.7% | [3] 30% | [4] 11.6% | [5] 43.4% | [6] 29.9%

O=C(NCCCCNCCCNC(=O)c1ccc([N+](=O)[O-])cc1)c1ccc([N+](=O)[O-])cc1
inactive: [1] -5.5% | [2] 4.1% | [3] -11.1% | [4] -26.3% | [5] 4.4% | [6] -11.4%

CN(C)Cc1[nH]c2ccccc2c1Sc1ccccc1
inactive: [1] 0.85% | [2] 2.4% | [3] 24.6% | [4] 6.2% | [5] -27.9% | [6] 30.8%

COc1cc(C2CC(C)(OC)Oc3cc4c(cc32)OCO4)cc(OC)c1OC (stereo unspecified)
inactive: [1] 42.5% | [2] -2.6% | [3] 2.7% | [4] 19.8% | [5] 19.3% | [6] 20.2%

CN(C)CC1CC(O)C(CN(C)C)CC1O (stereo unspecified)
inactive: [1] -6.2% | [2] -13.4% | [3] -20.2% | [4] -6.15% | [5] -6.25% | [6] -8.95%

COc1cc(Br)cc2nc(-c3cccs3)oc12
inactive: [1] -15.3% | [2] -46.9% | [3] -62.2% | [4] -24.6% | [5] -8.1% | [6] -32.5%

COc1cc2c3c(c1OC)-c1cc4c(cc1CC3(C#N)N(C(=O)c1ccccc1)CC2)OCO4 (stereo unspecified)
inactive: [1] 3.5% | [2] 8.05% | [3] -29.2% | [4] -5.35% | [5] 15.1% | [6] 26.1%

Clc1nc(C(Cl)Cl)nc2ccccc12
inactive: [1] 9.65% | [2] 10.8% | [3] 14.2% | [4] 2.9% | [5] 16.1% | [6] 12.4%

CC(C)(C)S(=O)(=O)C[N+]1(C)CCOCC1
inactive: [1] 37.1% | [2] 11.6% | [3] -1.6% | [4] -2% | [5] -3.25% | [6] 5.35%

COC(=O)c1s/c(=N\C(=S)N(C)C)n(-c2ccc(Cl)cc2)c1C(=O)OC
inactive: [1] -0.4% | [2] 2.25% | [3] -4.1% | [4] -40.1% | [5] -21.9% | [6] -3.2%

O/N=C\c1cccc[n+]1Cc1ccc2ccccc2c1Br
inactive: [1] -1.7% | [2] 1.95% | [3] -7.55% | [4] -7.05% | [5] 10.7% | [6] -1.75%

Fc1ccc(-c2cc(-c3cccs3)cc(-c3ccccc3)n2)cc1
inactive: [1] 8.6% | [2] -9.45% | [3] 21.2% | [4] 8.55% | [5] 20.8% | [6] 11.1%

Nc1cc(Cl)c([N+](=O)[O-])cc1O
inactive: [1] 6.2% | [2] 18.4% | [3] 5.55% | [4] -66.2% | [5] 5.05% | [6] -12%

FC(F)(F)c1cccc(-c2nc3nc(Cl)c(Cl)nc3[nH]2)c1
inactive: [1] 15.1% | [2] -2% | [3] -5.7% | [4] -15.7% | [5] 18.4% | [6] 26.3%

COCn1c(C)c(C)c2c(=O)oc(=O)[nH]c21
inactive: [1] -23.2% | [2] 17.7% | [3] -30.6% | [4] -11.3% | [5] 16.6% | [6] -25.5%

O=C(O)c1ccc(-n2cnc3c(=O)[nH]cnc32)cc1
inactive: [1] -8.6% | [2] -12.9% | [3] -13.3% | [4] -9.45% | [5] -4.9% | [6] -7.85%

Cc1ccc(C(=N)c2ccccc2Cc2ccccc2)cc1C
inactive: [1] -11.7% | [2] -2.45% | [3] -15.1% | [4] -12.2% | [5] 7.9% | [6] -27.9%

CN(C)/N=C/c1cn(C)c(=O)n(C)c1=O
inactive: [1] 0.15% | [2] 3% | [3] 5.75% | [4] -5.55% | [5] -20.3% | [6] 1.85%

CCCCNC(C)=O
inactive: [1] 4.5% | [2] -9.15% | [3] -18.5% | [4] -21.6% | [5] -0.95% | [6] -1.7%

NC(=O)[N+](=CC(=S)Nc1ccccc1Cl)C(N)=O
inactive: [1] -43.3% | [2] -43.5% | [3] -36.7% | [4] -15.8% | [5] -33.4% | [6] 34.6%

COc1ccc2c(c1)C1CCCCC1SCC2=O (stereo unspecified)
inactive: [1] 1% | [2] 7.4% | [3] -1.9% | [4] -10.9% | [5] 15.8% | [6] -15.3%

CCCCN(CCCC)CC(CC)N(CCCC)CCCC (stereo unspecified)
inactive: [1] -8.4% | [2] 1.8% | [3] -5.7% | [4] -38.6% | [5] 10.8% | [6] 7.35%

C=CCC(=S)NCCc1c[nH]c2ccccc12
inactive: [1] -12.2% | [2] 2.4% | [3] -5.5% | [4] 2.55% | [5] 11.8% | [6] -18.9%

CC(=O)OCC12CCC(O1)C1C(=O)OC(=O)C12 (stereo unspecified)
inactive: [1] -3.85% | [2] -2.25% | [3] -9.2% | [4] -3.4% | [5] -11.1% | [6] 1.05%

CC(C)CCC(C)(C)COC(=O)c1ccc([N+](=O)[O-])cc1 (tested in a mixture with another compound)
inactive: [1] 36.5% | [2] 15.1% | [3] 43.4% | [4] -2.25% | [5] 2.15% | [6] 29.3%

Cc1ccc(S(=O)(=O)OC2C(CI)OCOC(CI)C2OS(=O)(=O)c2ccc(C)cc2)cc1 (stereo unspecified)
inactive: [1] -1.05% | [2] -7.3% | [3] -6.3% | [4] -20.4% | [5] -21.6% | [6] -14.8%

CON(C)S(=O)c1ccc([N+](=O)[O-])cc1 (stereo unspecified)
inactive: [1] 29.8% | [2] 19.1% | [3] 5.45% | [4] -15.6% | [5] -6.05% | [6] 22.1%

Cc1c(Cl)cccc1NC(=O)Oc1ccc(F)cc1Cl
inactive: [1] -1.4% | [2] -3.1% | [3] -2.3% | [4] 7.35% | [5] 17.6% | [6] -4.55%

Cc1ccc(Sc2cc([N+](=O)[O-])cc(Sc3ccc(C)cc3)c2Sc2ccc(C)cc2)cc1
inactive: [1] 22.2% | [2] -24.7% | [3] 10.4% | [4] 5.25% | [5] 1.35% | [6] -11.7%

C=CCNC(=S)N/C=C\c1c(C(=O)O)cc([N+](=O)[O-])cc1[N+](=O)[O-]
inactive: [1] -7.85% | [2] -24.1% | [3] -31.2% | [4] -23.2% | [5] 3.2% | [6] 5.6%
